Assay results published in PubChem BioAssay AID1745846 (National Center for Advancing Translational Sciences (NCATS), 2022).
Out of some 1,400 compounds screened, about 30 (2%) were called active. Where a call stands in place of a potency, no number is given. About 15% were inconclusive and are not listed. Calls come from the whole dose curve; as a rule, active = well fitted inhibition curve with a large enough effect; inconclusive = small, poorly fitted or top-dose-only effect; inactive = flat fitted curve, though single readings scatter. Many of the other results were omitted from the sample, so actives are more common in it than they were.

Experiment: Firefly Luciferase Counterscreen for Inhibitors of ATXN expression
Settings: luminescence; series mostly up to 57.5 µM
Text: University of Utah School of Medicine, Salt Lake City, Utah
Spinocerebellar ataxia type 2 (SCA2) is a multisystem neurodegenerative disease caused by a dominantly acting mutation leading to expansion of a polyQ domain in the ataxin-2 protein (ATXN2). SCA2 patients develop progressive ataxia and later lose function in other neuronal systems. Prominent parkinsonian signs develop in some patients. Like many neurodegenerative disorders, no symptomatic or disease-modifying treatments are known.
The primary objective of the proposed research is to identify compounds inhibiting ATXN2 expression and to test them for efficacy in SCA2 mouse models. We have developed a cell-based assay paired with an in vivo mouse model using identical luciferase expression constructs. This approach takes advantage of an ATXN2-luciferase transgene, with the luciferase gene flanked by the upstream and downstream portions of the ATXN2 gene. Here we describe a 5-7 dose quantitative high thoroughput screen (qHTS) for compounds lowering ATXN2 expression. We screened the NIH Molecular Libraries Small Molecule Repository (MLSMR) and NCGC's mechanistically annotated (MIPE) and drug repurposing (NPC) collections of compounds for lowering expression of an ATXN2-luciferase reporter in HEK-293 cells. The assay is a multiplexed cell viability assay to ensure target reduction in the absence of cytotoxicity. Secondary qHTS assays included a CMV-luciferase reporter expressed in HEK-293 cells as well as a biochemical assay using recombinant luciferase to detect inhibitors of the reporter enzyme. Compounds that inhibit ATXN2 expression but is not cytotoxic were selected for confirmatory and secondary screens.
PROTOCOL TABLE (as described by Inglese J, Shamu CE and Guy RK. 2007)
SEQUENCE No. (e.g., 1, 2, 3, etc.); […] (e.g., Cells, Incubation, Reagent, etc.); VALUE; DESCRIPTION.
2; Compounds; 23 nL; Kalypsis pintool (Wako USA) equipped with a 1536-well pin head.
3; Enzyme; 1 uL; recombinant firefly luciferase (prepared in 50 mM Tris HCl pH7.5, 10 mM MgCl2, 0.05% BSA, 0.01% Tween20) at final concentration of 10 nM. Wells containing buffer only were used as control (set as 100% inhibition when normalizing data).
4; Incubation; 10 min; room temperature.
5; Detection; Luminescence; Viewlux plate reader (PerkinElmer).
NOTES (numbers refer to Sequence numbers above)
1. Luciferase substrate is added to 1536 well, Greiner white assay plate. Evaporation was prevented by covering assay plates with metal lids containing holes to allow gas diffusion.
2. Compounds were added in a dose response manner with the final concentrations of 57, 11.4, 2.28, 0.46, 0.091, 0.018, 0.0037 uM. Vehicle-only plates, with DMSO being pin-transferred to columns 5-48, were inserted uniformly at the beginning and the end of each library to monitor and record any shifts in assay performance.
3. Recombinant firefly luciferase (10 nM final concentration) is added to the assay plate.
5. End-point luminescence is then measured on the Viewlux (PerkinElmer) imager equipped with a clear emission filter using a 2 sec exposure.
Inglese J, Shamu CE and Guy RK, Reporting data from high throughput screening of small molecule libraries, Nature Chemical Biology, 2007, 3(8): 438-441. doi.org/10.1038/nchembio0807-438.
Potency is the fitted concentration of half-maximal effect.

Row | SMILES | Potency
1 | CN1CCC(NC(=O)c2cc(-c3cccc(Br)c3)nc3ccccc23)CC1 | inactive
2 | CCN1CCS/C1=C\C=C\C1=[N+](CC)CCS1 | inactive
3 | CCOc1ccc(-n2c(-c3ccccc3)c[n+]3c2CCCCC3)cc1 | inactive
4 | Cc1ccc(-c2cn(-c3ccc(OC(F)F)cc3)c3[n+]2CCCCC3)cc1 | inactive
5 | Cc1ccc(NC(=O)CN2C(=O)c3ccccc3S2(=O)=O)cc1C | inactive
6 | CNC(=O)c1sc(N2N=C3/C(=C/c4ccccc4)CCCC3C2c2ccccc2)nc1C (stereo not drawn) | inactive
7 | CCc1nc2c(OCc3ccc(Cl)cc3)cccn2c1N(C=O)Cc1ccc(OC)cc1 | inactive
8 | COc1ccc(C(NC(C)=O)c2cc(Cl)c3cccnc3c2O)cc1OC (stereo not drawn) | inactive
9 | CC1(C)Cc2ccccc2C(NNC(=O)c2ccccn2)=N1 | inactive
10 | O=C(CSc1n[nH]c(-c2ccccn2)n1)Nc1ccccc1 | inactive
11 | Oc1ccccc1C(Nc1nccs1)c1ccc2cccnc2c1O (stereo not drawn) | inactive
12 | CS(=O)(=O)Nc1cccc(NC(=O)c2cccc3c(-c4cccc(C(N)=O)c4)coc23)c1 | 14.1 µM (active)
13 | CCCCn1c(=N)n(CCOc2ccc(C)cc2)c2ccccc21 | inactive
14 | O=C1c2cccc3cc([N+](=O)[O-])cc(c23)C(=O)N1CCN1CCCC1 | inactive
15 | Cc1cccn2c(=O)c(/C=C(\C#N)C(N)=O)c(N3CCN(c4cccc(Cl)c4)CC3)nc12 | inactive
16 | Cc1ccc(C(NC(=O)C2CCN(Cc3ccc(Cl)c(Cl)c3)CC2)c2ccccn2)cc1 (stereo not drawn) | inactive
17 | COc1ccc(CSCC(=O)N/N=C/c2ccccc2O)cc1 | inactive
18 | CSCc1nnc(NC(=O)c2ccc(S(=O)(=O)N3CCCCC3C)cc2)o1 (stereo not drawn) | inactive
19 | Cc1nc2ccccc2c(=O)n1/N=C/c1c(O)ccc2oc3c(c12)CCCC3 | inactive
20 | CC[C@H]1CN2CCc3cc(OC)c(OC)cc3C2C[C@@H]1C[C@H]1NCCc2cc(OC)c(OC)cc21 (stereo partly drawn) | inactive
21 | Clc1ccc2c(NCc3ccccc3)ccnc2c1 | inactive
22 | Cc1cc(NC(c2cccnc2)c2ccc3cccnc3c2O)no1 (stereo not drawn) | inactive
23 | O=C(Nc1cccc(Br)c1)c1cccc(OC(=S)N2CCOCC2)c1 | inactive

Row | SMILES | Potency
24 | CCOC(=O)CSc1cccc2cccnc12 | inactive
25 | COc1ccc(Cl)cc1C(Nc1cccnc1)c1ccc2cccnc2c1O (stereo not drawn) | inactive
26 | COc1ccccc1-c1cc2nc(-c3ccccc3)cc(N3CCN(C(=O)c4ccco4)CC3)n2n1 | inactive
27 | CN(C)CCNc1ccc(CO)c2sc3ccc(O)cc3c(=O)c12 | inactive
28 | Cc1cc(C(=O)N/N=C/c2cc(Br)cc(Br)c2OC(=O)c2cccc(F)c2)n[nH]1 | inactive
29 | CCc1ccccc1OCC(=O)Nc1nc(-c2cccnc2)cs1 | inactive
30 | CN1OC[C@@H]2CN[C@H](c3ccc(-c4cc5ccccc5o4)cc3)C[C@@H]21 | 0.316 µM (active)
31 | CC(C)n1cnc2c(N(C)c3ccccc3)nc(N(CCN(C)C)Cc3ccccc3)nc21 | inactive
32 | Cc1ccc(S(=O)(=O)Nc2ccc(O)c3cccnc23)cc1 | inactive
33 | Cn1ncc2c(N3CCN(c4ccc(Cl)c(Cl)c4)CC3)ncnc21 | inactive
34 | Cc1nnc(SCC(N)=O)n1CC1CCCO1 (stereo not drawn) | inactive
35 | C=CCc1cccc(/C=N/NC(=O)C[n+]2ccccc2)c1O | inactive
36 | COc1ccc(/C=C2\CN(Cc3ccccc3)C/C(=C\c3ccc(OC)c(O)c3)C2=O)cc1O | inactive
37 | NC(c1csc(NC(=O)c2cccc(OC(F)(F)F)c2)n1)c1ccccc1Cl (stereo not drawn) | inactive
38 | CCn1c(C)cc(C(=O)COC(=O)c2ccccc2[N+](=O)[O-])c1C | 0.0178 µM (active)
39 | O=C(NCc1ccccc1)c1ccc(C(=O)N(C2CCCCC2)C2CCCCC2)cc1 | inactive
40 | CC(Oc1ccc(F)cc1)C(=O)Nc1nc(-c2ccccn2)cs1 (stereo not drawn) | inactive
41 | CCCC(=O)N1CCCC(c2cc(C(=O)Nc3ccccc3)no2)C1 (stereo not drawn) | 1.41 µM (active)
42 | CCn1c2ccccc2c2cc(/C=N/NC(=O)c3ccccc3)ccc21 | inactive
43 | NS(=O)(=O)c1ccc(CCNc2ncnc3c2c(-c2ccccc2)cn3-c2ccc(F)cc2)cc1 | inactive
44 | COc1ccc(-c2csc(NC(=O)C3CCN(c4ncnc5sc(C)c(C)c45)CC3)n2)cc1OC | inactive
45 | COc1ccc(-c2cc(C3CCN(c4ccc(C(C)=O)cc4[N+](=O)[O-])CC3)[nH]n2)cc1 | inactive
46 | COc1cccc(/C=N/NC(=O)Cn2nc(C)c([N+](=O)[O-])c2C)c1O | inactive

Row | SMILES | Potency
47 | CC[n+]1c(/C=C/N(C)c2ccccc2)oc2ccc(F)cc21 | inactive
48 | Cn1c2ccccc2c(=O)c2c(=O)n(C3CCCCC3)c(-c3cccs3)nc21 | inactive
49 | N#Cc1nc(Cc2cccc3ccccc23)oc1NCc1ccc(F)cc1 | inactive
50 | COC1CC(C)C(OC)c2cc(O)cc(c2O)NC(=O)C(C)=CC=CC(C)C(OC(N)=O)C(C)=CC(C)C1OC (stereo not drawn) | inactive
51 | O=C(CN1CCCC1)N/N=C/c1c(O)ccc2ccccc12 | inactive
52 | C=CCc1cccc(/C=N/NC(=O)CCC(=O)Nc2ccc(F)cc2)c1O | inactive
53 | O=[N+]([O-])c1c(Nc2ccccn2)cc(Cl)c2nonc12 | inactive
54 | Cc1ccc(C(C)C)c(OCc2ccc(C(=O)N/N=C/c3ccc(O)cc3O)cc2)c1 | inactive
55 | O=C(Nc1ccc(N2CCN(C(=O)c3cccs3)CC2)c(Cl)c1)c1cccnc1 | inactive
56 | CCCCOc1ccc(CSC(=N)N)cc1Cl | inactive
57 | CCc1nn2cc(C(=O)c3cc(Cl)ccc3O)cnc2c1-c1ccc(F)cc1 | inactive
58 | CCC(c1nnnn1C1CCCC1)N(Cc1cccs1)Cc1cc2cc(C)ccc2[nH]c1=O (stereo not drawn) | inactive
59 | Cc1nc2ccccc2c(=O)n1/N=C/c1cc(Br)ccc1O | inactive
60 | O=C(N/N=C/c1sc(N2CCOCC2)nc1-c1ccccc1)c1ccccc1O | inactive
61 | COc1ccc2sc(-c3ccc(SC)cc3)c(-c3ccc(O)cc3)c2c1 | inactive
62 | CN(c1ccccc1)S(=O)(=O)c1cccc(NC(=O)c2cc(=O)c3ccccc3o2)c1 | inactive
63 | Cc1cc(C(=O)CN2C(=O)c3ccccc3S2(=O)=O)c(C)n1CC1CCCO1 (stereo not drawn) | 6.31 µM (active)
64 | CCc1ccc(NC(=O)COc2ccc(/C=C(/C#N)c3nc4ccccc4[nH]3)cc2OC)cc1 | inactive
65 | CCOC(=O)c1c(C)sc2c1N(C(=O)CN(CC)CC)c1cc(Cl)ccc1S2 | inactive
66 | Cc1nc2c(OCc3cccc(Cl)c3)cccn2c1N(C)Cc1cccs1 | inactive
67 | Cc1cc(C(=O)N/N=C/c2c(CO)cnc(C)c2O)c2ccccc2n1 | inactive
68 | CC[n+]1ccccc1/C=C1\Sc2ccc(C)cc2N1C | inactive
